Measurements: the supplement of paper PMC11732987, “Enantioselective OTUD7B fragment discovery through chemoproteomics screening and high-throughput optimisation” (Communications Chemistry, 2025)

Assays:
Assay in all cases: log2 ratio of Biotin-Ahx-Ub-VS probe labelling (fragment/DMSO); higher = less target engagement (more negative = stronger competition), active = hit call of the paper (q ≤ 0.05, log2 ratio ≤ -1)
Conditions in all cases: compound concentration: 200 uM; treatment time: 3 h
USP42 = biological target: T1, USP42 (UniProt Q9H9J4)
T1 sequence (whole entry): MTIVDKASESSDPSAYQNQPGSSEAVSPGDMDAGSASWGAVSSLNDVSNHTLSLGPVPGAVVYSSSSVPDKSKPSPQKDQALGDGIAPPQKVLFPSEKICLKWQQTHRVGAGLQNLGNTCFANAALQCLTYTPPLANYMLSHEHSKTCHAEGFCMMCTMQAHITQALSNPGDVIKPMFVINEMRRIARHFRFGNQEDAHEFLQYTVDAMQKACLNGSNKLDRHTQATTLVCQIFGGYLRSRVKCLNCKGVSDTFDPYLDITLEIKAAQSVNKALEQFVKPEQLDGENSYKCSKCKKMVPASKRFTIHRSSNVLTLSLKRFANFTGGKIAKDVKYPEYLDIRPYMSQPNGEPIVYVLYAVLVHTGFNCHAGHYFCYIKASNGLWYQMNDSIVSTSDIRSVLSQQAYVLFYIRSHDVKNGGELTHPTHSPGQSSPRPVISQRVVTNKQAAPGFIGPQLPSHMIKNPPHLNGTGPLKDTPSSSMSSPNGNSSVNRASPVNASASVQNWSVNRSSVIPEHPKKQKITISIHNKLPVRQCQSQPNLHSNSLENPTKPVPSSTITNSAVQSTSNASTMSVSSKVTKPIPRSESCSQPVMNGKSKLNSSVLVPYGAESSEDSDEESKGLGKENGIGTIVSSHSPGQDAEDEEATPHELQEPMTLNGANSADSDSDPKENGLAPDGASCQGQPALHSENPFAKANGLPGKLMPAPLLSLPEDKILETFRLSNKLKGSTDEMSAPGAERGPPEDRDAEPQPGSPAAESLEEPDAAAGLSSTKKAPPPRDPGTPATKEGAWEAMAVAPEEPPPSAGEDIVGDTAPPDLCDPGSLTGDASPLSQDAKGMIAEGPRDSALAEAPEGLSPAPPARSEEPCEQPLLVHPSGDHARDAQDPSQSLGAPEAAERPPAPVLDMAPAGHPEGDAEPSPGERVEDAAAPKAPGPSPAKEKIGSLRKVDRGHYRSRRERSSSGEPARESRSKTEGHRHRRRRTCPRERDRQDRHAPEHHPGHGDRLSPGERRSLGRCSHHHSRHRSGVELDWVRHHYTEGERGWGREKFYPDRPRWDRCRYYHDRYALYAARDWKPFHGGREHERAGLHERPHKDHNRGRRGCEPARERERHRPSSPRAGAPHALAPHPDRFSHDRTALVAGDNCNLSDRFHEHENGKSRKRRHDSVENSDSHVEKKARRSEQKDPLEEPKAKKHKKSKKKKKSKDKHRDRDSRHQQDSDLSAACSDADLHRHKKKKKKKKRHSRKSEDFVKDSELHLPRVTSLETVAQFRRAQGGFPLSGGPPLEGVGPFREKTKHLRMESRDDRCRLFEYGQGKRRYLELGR
In short: (§1)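 HEK293T lysate, 495 µg per sample in Tris/CHAPS/IGEPAL buffer with protease inhibitors, was treated in triplicate with fragment at 200 µM or vehicle for 3 h and then with Biotin-Ahx-Ub-VS at 0.5 µM final for 1 h. Labelled DUBs were NeutrAvidin-enriched, digested with LysC and trypsin, and run by diaPASEF LC-MS/MS. Spectronaut label-free quantities were global-median-normalised, and values are average log2 fragment/vehicle ratios by unpaired t-test on proteins with ≥2 unique peptides.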

USP46 = USP46 (UniProt P62068)
USP46, sequence (P62068 whole entry): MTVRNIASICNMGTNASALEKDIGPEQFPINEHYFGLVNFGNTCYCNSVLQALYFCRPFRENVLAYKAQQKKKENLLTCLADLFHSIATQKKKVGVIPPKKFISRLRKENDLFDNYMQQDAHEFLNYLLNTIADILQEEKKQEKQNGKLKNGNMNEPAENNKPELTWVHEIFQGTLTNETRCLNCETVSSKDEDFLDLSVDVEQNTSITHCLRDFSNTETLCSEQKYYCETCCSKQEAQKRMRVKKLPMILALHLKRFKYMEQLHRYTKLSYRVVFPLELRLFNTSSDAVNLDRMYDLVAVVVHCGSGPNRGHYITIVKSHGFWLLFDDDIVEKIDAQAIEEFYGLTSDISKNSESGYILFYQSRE
In short: as §1

USP47 = biological target: T2, USP47 (UniProt Q96K76)
T2 sequence (whole entry): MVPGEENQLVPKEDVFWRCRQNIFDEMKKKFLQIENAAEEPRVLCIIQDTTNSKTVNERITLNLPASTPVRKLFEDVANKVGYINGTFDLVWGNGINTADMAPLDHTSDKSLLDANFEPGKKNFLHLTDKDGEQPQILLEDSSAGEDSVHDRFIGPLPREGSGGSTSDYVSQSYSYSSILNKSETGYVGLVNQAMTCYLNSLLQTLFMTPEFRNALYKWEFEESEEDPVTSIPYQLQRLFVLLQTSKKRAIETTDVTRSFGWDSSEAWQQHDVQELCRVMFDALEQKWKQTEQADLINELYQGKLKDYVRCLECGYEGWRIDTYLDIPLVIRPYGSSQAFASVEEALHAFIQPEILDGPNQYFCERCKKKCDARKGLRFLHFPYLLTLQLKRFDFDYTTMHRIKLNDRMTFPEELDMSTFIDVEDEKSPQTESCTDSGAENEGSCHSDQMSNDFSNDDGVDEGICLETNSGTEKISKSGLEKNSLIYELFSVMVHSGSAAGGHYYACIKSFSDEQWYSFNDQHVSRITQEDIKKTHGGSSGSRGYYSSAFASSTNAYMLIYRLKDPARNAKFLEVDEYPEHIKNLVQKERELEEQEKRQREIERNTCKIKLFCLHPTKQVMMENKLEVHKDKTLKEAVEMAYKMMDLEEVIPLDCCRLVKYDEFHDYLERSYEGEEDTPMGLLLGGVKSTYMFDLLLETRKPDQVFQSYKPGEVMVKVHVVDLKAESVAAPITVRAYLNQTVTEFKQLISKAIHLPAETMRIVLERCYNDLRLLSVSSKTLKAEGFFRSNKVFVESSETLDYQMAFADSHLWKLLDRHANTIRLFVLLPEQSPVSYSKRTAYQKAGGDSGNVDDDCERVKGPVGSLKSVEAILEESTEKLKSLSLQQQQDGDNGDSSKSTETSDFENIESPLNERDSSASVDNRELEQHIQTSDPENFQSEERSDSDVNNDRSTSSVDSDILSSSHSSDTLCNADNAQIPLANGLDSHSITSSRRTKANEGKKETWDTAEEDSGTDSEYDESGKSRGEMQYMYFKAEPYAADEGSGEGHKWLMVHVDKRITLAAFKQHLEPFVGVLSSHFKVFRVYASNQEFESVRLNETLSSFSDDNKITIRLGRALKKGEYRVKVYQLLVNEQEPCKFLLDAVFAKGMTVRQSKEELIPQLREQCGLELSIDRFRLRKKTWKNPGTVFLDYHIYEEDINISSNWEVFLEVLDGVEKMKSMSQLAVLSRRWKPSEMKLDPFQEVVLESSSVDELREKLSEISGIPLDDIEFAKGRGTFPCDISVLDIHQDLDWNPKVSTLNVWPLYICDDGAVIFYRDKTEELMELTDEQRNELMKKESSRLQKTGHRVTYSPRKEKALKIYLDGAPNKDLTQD
In short: as §1

USP48 = biological target: T3, USP48 (UniProt Q86UV5)
T3 sequence (whole entry): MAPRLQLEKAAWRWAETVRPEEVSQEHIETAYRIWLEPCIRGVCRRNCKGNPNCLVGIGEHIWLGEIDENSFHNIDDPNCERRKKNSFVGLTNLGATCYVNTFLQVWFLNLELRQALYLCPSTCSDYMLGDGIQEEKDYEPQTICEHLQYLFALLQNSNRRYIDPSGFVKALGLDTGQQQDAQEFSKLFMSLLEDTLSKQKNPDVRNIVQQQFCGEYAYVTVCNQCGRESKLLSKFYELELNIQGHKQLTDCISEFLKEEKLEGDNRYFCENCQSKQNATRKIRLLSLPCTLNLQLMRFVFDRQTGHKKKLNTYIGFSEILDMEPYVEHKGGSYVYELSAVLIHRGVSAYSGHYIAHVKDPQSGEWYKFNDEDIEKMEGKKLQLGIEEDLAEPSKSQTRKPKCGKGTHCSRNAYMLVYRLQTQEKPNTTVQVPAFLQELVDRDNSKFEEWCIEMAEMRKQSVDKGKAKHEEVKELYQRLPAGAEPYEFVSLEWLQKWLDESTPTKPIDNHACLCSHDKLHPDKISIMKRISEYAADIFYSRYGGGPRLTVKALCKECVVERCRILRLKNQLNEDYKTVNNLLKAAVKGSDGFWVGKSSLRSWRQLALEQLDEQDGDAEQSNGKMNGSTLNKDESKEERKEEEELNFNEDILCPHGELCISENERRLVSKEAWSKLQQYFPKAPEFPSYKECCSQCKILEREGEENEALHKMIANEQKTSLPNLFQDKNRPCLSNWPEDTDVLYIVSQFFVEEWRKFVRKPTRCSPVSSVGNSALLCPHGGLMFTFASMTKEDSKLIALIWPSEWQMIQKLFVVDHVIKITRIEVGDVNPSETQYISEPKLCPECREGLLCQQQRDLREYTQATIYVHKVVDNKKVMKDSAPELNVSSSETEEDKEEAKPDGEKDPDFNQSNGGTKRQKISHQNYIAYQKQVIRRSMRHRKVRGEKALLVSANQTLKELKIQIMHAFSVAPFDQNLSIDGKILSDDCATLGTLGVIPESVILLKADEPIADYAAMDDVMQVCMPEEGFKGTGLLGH
In short: as §1

USP5 = biological target: T4, USP5 (UniProt P45974)
T4 sequence (whole entry): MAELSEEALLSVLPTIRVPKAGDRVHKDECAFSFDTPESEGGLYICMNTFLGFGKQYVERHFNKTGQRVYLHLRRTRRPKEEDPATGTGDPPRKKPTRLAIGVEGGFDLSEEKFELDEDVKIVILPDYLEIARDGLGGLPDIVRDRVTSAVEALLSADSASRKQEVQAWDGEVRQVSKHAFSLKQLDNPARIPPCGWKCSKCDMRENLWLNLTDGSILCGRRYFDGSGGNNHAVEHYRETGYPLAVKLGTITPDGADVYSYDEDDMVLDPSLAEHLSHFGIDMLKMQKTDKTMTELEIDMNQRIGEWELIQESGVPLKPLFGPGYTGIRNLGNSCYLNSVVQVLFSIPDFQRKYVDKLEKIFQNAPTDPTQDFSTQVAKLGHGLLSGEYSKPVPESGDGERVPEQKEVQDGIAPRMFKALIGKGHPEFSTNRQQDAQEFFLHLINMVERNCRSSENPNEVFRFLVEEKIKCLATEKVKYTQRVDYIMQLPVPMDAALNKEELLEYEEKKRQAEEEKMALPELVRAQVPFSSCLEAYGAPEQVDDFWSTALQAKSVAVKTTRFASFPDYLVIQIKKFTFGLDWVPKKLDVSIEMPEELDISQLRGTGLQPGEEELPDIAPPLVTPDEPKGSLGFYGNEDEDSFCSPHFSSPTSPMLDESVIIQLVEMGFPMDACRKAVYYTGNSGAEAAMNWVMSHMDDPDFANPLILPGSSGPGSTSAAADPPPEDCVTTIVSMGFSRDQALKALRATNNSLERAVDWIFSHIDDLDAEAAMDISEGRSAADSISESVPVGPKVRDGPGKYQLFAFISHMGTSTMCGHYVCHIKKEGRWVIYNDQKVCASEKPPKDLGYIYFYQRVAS
In short: as §1

USP54 = USP54 (UniProt Q70EL1)
USP54, sequence (Q70EL1 whole entry): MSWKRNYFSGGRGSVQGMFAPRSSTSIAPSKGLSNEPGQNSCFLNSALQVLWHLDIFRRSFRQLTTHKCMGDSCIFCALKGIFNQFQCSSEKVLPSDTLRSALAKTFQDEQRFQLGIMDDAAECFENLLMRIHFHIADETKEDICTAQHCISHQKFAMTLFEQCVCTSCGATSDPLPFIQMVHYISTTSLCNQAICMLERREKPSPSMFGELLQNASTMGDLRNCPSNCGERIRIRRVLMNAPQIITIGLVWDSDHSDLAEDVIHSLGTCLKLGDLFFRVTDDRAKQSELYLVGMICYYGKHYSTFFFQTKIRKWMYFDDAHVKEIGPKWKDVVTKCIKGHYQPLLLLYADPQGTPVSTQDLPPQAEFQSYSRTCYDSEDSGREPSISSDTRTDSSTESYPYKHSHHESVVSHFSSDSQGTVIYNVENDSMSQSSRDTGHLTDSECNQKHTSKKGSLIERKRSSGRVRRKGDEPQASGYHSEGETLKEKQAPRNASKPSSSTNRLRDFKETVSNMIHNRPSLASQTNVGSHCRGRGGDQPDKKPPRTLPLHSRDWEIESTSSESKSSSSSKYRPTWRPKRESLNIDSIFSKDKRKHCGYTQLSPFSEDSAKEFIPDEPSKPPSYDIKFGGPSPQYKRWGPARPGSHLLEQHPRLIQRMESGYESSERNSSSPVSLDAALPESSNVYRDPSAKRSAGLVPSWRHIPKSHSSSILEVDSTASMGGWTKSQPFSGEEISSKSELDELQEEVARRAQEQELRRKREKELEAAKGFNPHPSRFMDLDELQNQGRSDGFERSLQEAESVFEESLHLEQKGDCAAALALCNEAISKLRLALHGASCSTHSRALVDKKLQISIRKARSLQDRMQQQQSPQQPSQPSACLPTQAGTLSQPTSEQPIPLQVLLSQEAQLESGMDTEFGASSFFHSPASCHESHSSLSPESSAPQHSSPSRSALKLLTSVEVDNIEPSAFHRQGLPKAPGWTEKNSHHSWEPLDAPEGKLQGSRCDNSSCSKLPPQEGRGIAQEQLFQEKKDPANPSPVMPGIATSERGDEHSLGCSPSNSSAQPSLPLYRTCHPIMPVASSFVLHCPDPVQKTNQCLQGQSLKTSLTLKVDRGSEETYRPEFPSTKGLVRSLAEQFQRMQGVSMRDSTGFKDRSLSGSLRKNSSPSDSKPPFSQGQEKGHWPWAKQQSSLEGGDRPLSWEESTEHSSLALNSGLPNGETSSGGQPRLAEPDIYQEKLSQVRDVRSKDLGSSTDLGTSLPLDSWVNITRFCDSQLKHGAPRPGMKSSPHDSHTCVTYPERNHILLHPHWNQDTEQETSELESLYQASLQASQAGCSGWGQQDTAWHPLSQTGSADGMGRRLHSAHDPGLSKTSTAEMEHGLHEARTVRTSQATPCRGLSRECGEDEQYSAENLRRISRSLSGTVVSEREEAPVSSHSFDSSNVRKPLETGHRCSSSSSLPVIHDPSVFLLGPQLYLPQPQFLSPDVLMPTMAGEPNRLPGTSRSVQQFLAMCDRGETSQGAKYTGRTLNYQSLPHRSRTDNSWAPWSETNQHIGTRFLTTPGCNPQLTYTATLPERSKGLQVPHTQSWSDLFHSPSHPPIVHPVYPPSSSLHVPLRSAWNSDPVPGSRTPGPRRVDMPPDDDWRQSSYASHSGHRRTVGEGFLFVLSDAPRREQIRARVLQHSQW
In short: as §1

USP7 = USP7 (UniProt Q93009)
USP7, sequence (Q93009 whole entry, looked up): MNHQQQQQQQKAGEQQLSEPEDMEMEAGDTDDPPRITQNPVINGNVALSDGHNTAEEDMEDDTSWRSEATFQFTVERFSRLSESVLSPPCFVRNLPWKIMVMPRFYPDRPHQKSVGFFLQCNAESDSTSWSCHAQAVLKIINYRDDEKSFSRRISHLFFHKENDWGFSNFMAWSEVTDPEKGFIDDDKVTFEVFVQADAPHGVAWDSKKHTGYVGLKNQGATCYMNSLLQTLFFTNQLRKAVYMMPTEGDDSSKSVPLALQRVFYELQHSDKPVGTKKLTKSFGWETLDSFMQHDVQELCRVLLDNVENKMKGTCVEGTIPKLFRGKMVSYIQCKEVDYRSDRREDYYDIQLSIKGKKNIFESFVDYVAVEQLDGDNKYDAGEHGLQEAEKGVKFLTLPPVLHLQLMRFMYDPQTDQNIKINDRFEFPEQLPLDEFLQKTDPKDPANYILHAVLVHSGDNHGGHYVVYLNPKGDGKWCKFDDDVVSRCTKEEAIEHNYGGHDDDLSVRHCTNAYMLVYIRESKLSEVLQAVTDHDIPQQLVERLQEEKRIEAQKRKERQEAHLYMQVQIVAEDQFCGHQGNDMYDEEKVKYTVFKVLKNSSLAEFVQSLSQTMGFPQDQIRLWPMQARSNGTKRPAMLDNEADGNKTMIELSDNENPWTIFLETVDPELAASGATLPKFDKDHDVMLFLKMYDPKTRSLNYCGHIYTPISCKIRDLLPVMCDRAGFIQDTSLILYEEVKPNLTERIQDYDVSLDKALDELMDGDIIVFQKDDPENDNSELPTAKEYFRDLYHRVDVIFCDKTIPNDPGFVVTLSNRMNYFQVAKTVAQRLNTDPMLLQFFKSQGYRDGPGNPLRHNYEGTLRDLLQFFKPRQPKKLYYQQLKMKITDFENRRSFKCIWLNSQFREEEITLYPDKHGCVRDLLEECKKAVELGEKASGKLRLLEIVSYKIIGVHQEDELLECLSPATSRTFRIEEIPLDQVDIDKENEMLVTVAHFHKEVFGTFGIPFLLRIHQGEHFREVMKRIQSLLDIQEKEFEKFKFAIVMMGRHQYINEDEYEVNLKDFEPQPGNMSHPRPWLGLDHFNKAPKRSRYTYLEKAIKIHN
In short: as §1

USP8 = biological target: T5, USP8 (UniProt P40818)
T5 sequence (whole entry): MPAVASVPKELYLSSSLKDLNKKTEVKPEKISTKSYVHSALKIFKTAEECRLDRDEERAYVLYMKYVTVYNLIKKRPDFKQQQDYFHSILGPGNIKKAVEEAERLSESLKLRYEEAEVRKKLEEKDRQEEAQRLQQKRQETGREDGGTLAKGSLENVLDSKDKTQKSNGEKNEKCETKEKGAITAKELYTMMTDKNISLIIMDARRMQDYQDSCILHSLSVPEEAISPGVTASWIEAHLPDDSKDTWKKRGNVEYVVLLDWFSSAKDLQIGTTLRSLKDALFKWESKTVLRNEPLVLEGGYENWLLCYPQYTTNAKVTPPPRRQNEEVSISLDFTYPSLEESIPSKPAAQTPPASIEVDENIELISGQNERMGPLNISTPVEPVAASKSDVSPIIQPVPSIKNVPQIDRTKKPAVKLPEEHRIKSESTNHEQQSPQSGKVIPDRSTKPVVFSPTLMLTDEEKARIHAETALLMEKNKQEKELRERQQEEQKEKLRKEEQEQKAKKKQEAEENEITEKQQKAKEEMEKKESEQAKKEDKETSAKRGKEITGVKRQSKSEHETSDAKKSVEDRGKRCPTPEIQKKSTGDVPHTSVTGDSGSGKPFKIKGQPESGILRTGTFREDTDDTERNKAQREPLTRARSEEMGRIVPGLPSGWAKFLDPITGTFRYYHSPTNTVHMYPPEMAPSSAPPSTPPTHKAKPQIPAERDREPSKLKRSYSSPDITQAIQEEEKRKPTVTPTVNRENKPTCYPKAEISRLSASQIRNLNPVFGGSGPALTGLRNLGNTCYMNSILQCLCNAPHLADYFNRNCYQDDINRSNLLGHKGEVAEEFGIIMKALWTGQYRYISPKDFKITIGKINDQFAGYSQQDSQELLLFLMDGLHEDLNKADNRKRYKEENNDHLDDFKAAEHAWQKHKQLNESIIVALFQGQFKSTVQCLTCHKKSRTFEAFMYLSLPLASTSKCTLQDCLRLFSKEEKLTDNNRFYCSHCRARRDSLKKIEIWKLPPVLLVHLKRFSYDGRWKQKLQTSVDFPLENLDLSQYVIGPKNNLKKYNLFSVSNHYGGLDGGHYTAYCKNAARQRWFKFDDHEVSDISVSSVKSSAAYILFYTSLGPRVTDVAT
In short: as §1

Measured: log2 ratio of Biotin-Ahx-Ub-VS probe labelling

Cc1ccc(CC(CO)CNC(=O)CCl)cc1 (stereo not drawn)
inactive: USP42 -0.0167 | USP46 -0.000866 | USP47 -0.102 | USP48 -0.405 | USP5 -0.182 | USP54 0.455 | USP7 -0.381 | USP8 -0.322
